Results: the supplement of paper PMC12024424
Counter-ions that a name gives are not always drawn.

Each molecule was assayed on Staphylococcus aureus Sa2 (MRSA, cystic fibrosis isolate) (assay: growth reduction vs untreated control (viable cell count); higher = stronger antibacterial activity; extreme values may be limits of the assay). Conditions: 0.1 mM; 24 h.
Method: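 Single-dose screen of the MedChem Express Drug Repurposing Library (0.1 mM, 1% DMSO) against planktonic MRSA S. aureus Sa2 (CF isolate) in TSB in 96-well plates, 37 °C aerobic, 24 h. Assays were run in triplicate and repeated twice.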
Molecule `Cc1cc2c(cc1CC(=O)c1sccc1S(=O)(=O)Nc1onc(C)c1Cl)OCO2` [Sitaxsentan (sodium)] has a growth reduction of 90%.
With `CC(C)Nc1nc2cc(Cl)c(Cl)cc2n1[C@H]1O[C@@H](CO)[C@H](O)[C@@H]1O` [Maribavir] the growth reduction was 94%.
With `O=C(O)C1(c2ccc(-c3ccc(Cl)c(Cl)c3)c(F)c2)CC1` [Itanapraced] the growth reduction was 100%.
Molecule `CC(=O)c1cc2c(o1)C(=O)c1ccccc1C2=O` [Napabucasin] has a growth reduction of 100%.
`O=C(O)CNC(=O)c1c(=O)cc(CCc2ccccc2)n2[nH]cnc12` [Enarodustat] was tested, and the growth reduction was 92%.
`Clc1ccc(Nc2nnc(Cc3ccncc3)c3ccccc23)cc1` [Vatalanib (dihydrochloride)] showed a growth reduction of 100%.
`NC(=O)[C@@H]1CC[C@@H]2CN1C(=O)N2OS(=O)(=O)O` [Avibactam (sodium)] was tested, and the growth reduction was 97%.
Work on `Cc1nc(C(=O)NCC(=O)O)c(O)c2ccc(Oc3ccccc3)cc12` [Roxadustat] yielded a growth reduction of 98%.
For `NC(=O)N1CCC(CC(=O)N2CCC([C@H]3c4ncc(Br)cc4CCc4cc(Cl)cc(Br)c43)CC2)CC1` [Lonafarnib], the growth reduction was 96%.
Work on `CC/C(=C(\c1ccccc1)c1ccc(OCCN(C)C)cc1)c1ccccc1` [Tamoxifen (Citrate)] yielded a growth reduction of 100%.
`OCCN1CCN(CCCN2c3ccccc3Sc3ccc(Cl)cc32)CC1` [Perphenazine] was tested, and the growth reduction was 100%.
`COC(=O)N[C@H](C(=O)N1CCC[C@H]1c1nc(-c2ccc3c(c2)O[C@@H](c2ccccc2)n2c-3cc3cc(-c4c[nH]c([C@@H]5CCCN5C(=O)[C@@H](NC(=O)OC)C(C)C)n4)ccc32)c[nH]1)C(C)C` [Elbasvir] gave a growth reduction of 100%.
Molecule `CCCCCCCCCCCC1=C(O)C(=O)C=C(O)C1=O` [Embelin] has a growth reduction of 100%.
With `CNC(=O)c1cc(Oc2ccc(NC(=O)Nc3ccc(Cl)c(C(F)(F)F)c3)c(F)c2)ccn1` [Regorafenib (Hydrochloride)] the growth reduction was 100%.
In the case of `c1ccc(-c2ccc(C(c3ccccc3)n3ccnc3)cc2)cc1` (stereo not given) [Bifonazole], the growth reduction is reported as 100%.
`CC(C)COc1ccc(CNC(=O)N(Cc2ccc(F)cc2)C2CCN(C)CC2)cc1` [Pimavanserin] gave a growth reduction of 100%.
In the case of `COCCNCCc1cccc(Nc2ncc3c(n2)-c2ccccc2[C@H](c2ccccc2F)C3)c1` [Derazantinib], the growth reduction is reported as 100%.
With `CN1CCCC(CC2c3ccccc3Sc3ccccc32)C1` (stereo not given) [Metixene hydrochloride hydrate] the growth reduction was 100%.
`CSc1ccc(OCc2ncc([N+](=O)[O-])n2C)cc1` [Fexinidazole] showed a growth reduction of 93%.
`O=C(NC[C@H]1CN(c2ccc(N3CCOCC3=O)cc2)C(=O)O1)c1ccc(Cl)s1` [Rivaroxaban] showed a growth reduction of 100%.
`CCCCCc1ccc(C=CC(=O)Nc2ccccc2C(=O)O)cc1` [N-(p-amylcinnamoyl) Anthranilic Acid] gave a growth reduction of 100%.
Work on `CO[C@H](C(=O)[C@@H](O)[C@@H](C)O)[C@@H]1Cc2cc3cc(O[C@H]4C[C@@H](O[C@H]5C[C@@H](O)[C@H](O)[C@@H](C)O5)[C@H](O)[C@@H](C)O4)c(C)c(O)c3c(O)c2C(=O)[C@H]1O[C@H]1C[C@@H](O[C@H]2C[C@@H](O[C@H]3C[C@](C)(O)[C@H](O)[C@@H](C)O3)[C@@H](O)[C@@H](C)O2)[C@H](O)[C@@H](C)O1` [Plicamycin] yielded a growth reduction of 100%.
In the case of `CC/C(=C(\c1ccccc1)c1ccc(OCCN(C)C)cc1)c1ccccc1` [Tamoxifen], the growth reduction is reported as 100%.
`OCc1cc([C@@H](O)CNCCCCCCOCCOCc2c(Cl)cccc2Cl)ccc1O` [Vilanterol] showed a growth reduction of 100%.
With `CCCCCOc1ccccc1/C(=C\SC)n1ccnc1` [Neticonazole (hydrochloride)] the growth reduction was 100%.
For `Clc1ccc(CSC(Cn2ccnc2)c2ccc(Cl)cc2Cl)cc1` (stereo not given) [Sulconazole (nitrate)], the growth reduction was 100%.
Molecule `Cc1cc(CC(C)CC(C)(C)C)n(O)c(=O)c1` (stereo not given) [Piroctone olamine] has a growth reduction of 100%.
Work on `CC(C)c1c(C(=O)Nc2ccccc2)c(-c2ccccc2)c(-c2ccc(F)cc2)n1CC[C@@H](O)C[C@@H](O)CC(=O)O` [Atorvastatin (hemicalcium salt)] yielded a growth reduction of 98%.
In the case of `COCCN1CCC(N(Cc2ccc(-c3ccc(C(F)(F)F)cc3)cc2)C(=O)Cn2c(SCc3cccc(F)c3F)cc(=O)c3ccccc32)CC1` [Rilapladib], the growth reduction is reported as 100%.
Molecule `CC(C)(O)c1ccccc1CC[C@@H](SCC1(CC(=O)O)CC1)c1cccc(/C=C/c2ccc3ccc(Cl)cc3n2)c1` [Montelukast (sodium)] has a growth reduction of 100%.
For `COc1cc2c(cc1Cc1cccc(Cl)c1F)c(=O)c(C(=O)O)cn2[C@H](CO)C(C)C` [Elvitegravir], the growth reduction was 100%.
In the case of `Oc1c(I)cc(Cl)c2cccnc12` [Clioquinol], the growth reduction is reported as 100%.
In the case of `COc1cc2ncnc(Nc3ccc(F)c(Cl)c3)c2cc1NC(=O)/C=C/CN1CCCCC1` [Dacomitinib], the growth reduction is reported as 100%.
For `O=C(O)Cc1ccccc1Nc1c(Cl)cccc1Cl` [Diclofenac], the growth reduction was 100%.
`CCC[C@H](Oc1cc(C)c(-n2cc(C(F)(F)F)cn2)c(C)c1)c1ccc(C(=O)NCCC(=O)O)cc1` was tested, and the growth reduction was 100%.
With `Clc1ccc(CCC(Cn2ccnc2)Sc2c(Cl)cccc2Cl)cc1` (stereo not given) [Butoconazole (nitrate)] the growth reduction was 100%.
`O/N=c1\cc(-c2cc3sccc3cn2)oc2ccc(CCCN3CCOCC3)cc12` [Foliglurax (monohydrochloride)] was tested, and the growth reduction was 100%.
`COc1cc(NCc2ccc3nc(N)nc(N)c3c2C)cc(OC)c1OC` [Trimetrexate] gave a growth reduction of 100%.
`Cc1nc2sccn2c(=O)c1CCN1CCC(=C(c2ccc(F)cc2)c2ccc(F)cc2)CC1` [Ritanserin] was tested, and the growth reduction was 100%.
Molecule `O=C(CCCCCCNC(=O)c1cnc(N(c2ccccc2)c2ccccc2)nc1)NO` [Ricolinostat] has a growth reduction of 100%.
